Data as given in PubChem BioAssay.

Columns and labels:
[1] = system: Human papillomavirus type 1a protein E7 (residues 44-93); assay: small molecules binding HPV E7 44-93 – biochemical, small-molecule microarray, residues 44-93, 635 nm fluorescence, primary screen (AID 1108); details: fluorescence 635 nm, higher = more signal;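 also: E7 fragment applied at 1 µg/mL in TBST for 1 h at 4 C; score combines spot fluorescence with its signal to noise ratio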
[2] = hepatitis C replication reporter changes, two-sided – Huh7 cells, luciferase reporter, HCV replication inhibitor project, primary screen (AID 1109); details: Huh7 HCV replicon luciferase reporter, 48 h; higher = more signal;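 also: huh7 hepatoma cells harbouring a luciferase neomycin HCV replicon reporter; luciferase luminescence as measure of HCV replicon replication; test concentration not given here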
[3] = biological target: Left-right determination factor 2 (Homo sapiens) (UniProt O00292); assay: small molecules binding LEFTY2 protein – biochemical, small-molecule microarray, 635 nm fluorescence scan, primary screen (AID 1110); details: higher = more signal
[4] = biological target: Calmodulin-1 (Homo sapiens) (UniProt P0DP23); assay: small molecules binding calmodulin-1 with EGTA – biochemical, small-molecule microarray, Cy5-labelled CALM1, profiling panel (AID 1111); details: Cy5-CALM1 binding fluorescence, higher = more signal;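 also: labelled calmodulin applied in Tris saline Tween buffer holding calcium plus EGTA and DTT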
[5] = biological target: Calmodulin-1 (Homo sapiens) (UniProt P0DP23); assay: small molecules binding Ca-loaded calmodulin-1 – biochemical, small-molecule microarray, Cy5-labelled CALM1, plus calcium, artefact control for SMM control-protein annotation, profiling panel (AID 1112); details: Cy5-CALM1 binding fluorescence, higher = more signal;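 also: score merges spot fluorescence with signal to noise from triplicate slides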
[6] = probe aWnt5a binding to arrayed compounds – biochemical, biotinylated probe, 635/667 nm fluorescence, primary screen (AID 1113); details: small-molecule microarray, higher = more signal;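 also: score merges 667 nm fluorescence intensity with signal-to-noise per printed feature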
[7] = probe aShh binding to arrayed compounds – biochemical, biotinylated probe, 635/667 nm fluorescence, primary screen (AID 1114); details: small-molecule microarray, higher = more signal;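 also: probe is biotin-labelled aShh protein from a stem cell growth factor screen; measures binding of labelled protein to compounds printed on the slide; score merges feature fluorescence at 667 nm with signal-to-noise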
[8] = probe aNog binding to arrayed compounds – biochemical, biotinylated probe, 635/667 nm fluorescence, primary screen (AID 1115); details: small-molecule microarray, higher = more signal;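 also: probe is biotinylated aNog protein used at 0.15 µg/mL for 1 h at 4 C; z-score combines 667 nm fluorescence of each spot with its signal to noise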
[9] = biological target: Torsin-1A-interacting protein 1 (Homo sapiens) (UniProt Q5JTV8); assay: compound microarray binding of lysate hLAP1 – cell lysate, small-molecule microarray, COS7 lysate, 635/667 nm fluorescence, primary screen (AID 1116); details: 635 nm fluorescence, higher = more signal
[10] = biological target: Alpha-bungarotoxin (Bungarus multicinctus) (UniProt P60615); assay: compounds binding labelled alpha-BTX control protein – biochemical, small-molecule microarray, Alexa647 label, 635/667 nm fluorescence, artefact control for SMM control protein annotation, profiling panel (AID 1117); details: alpha-BTX-A647 binding fluorescence, higher = more signal
Chain of Alpha-bungarotoxin (Bungarus multicinctus) (P60615 whole entry, looked up): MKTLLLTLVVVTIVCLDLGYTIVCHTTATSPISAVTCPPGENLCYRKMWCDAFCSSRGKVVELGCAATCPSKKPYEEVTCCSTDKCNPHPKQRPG

Chain of Torsin-1A-interacting protein 1 (Homo sapiens) (Q5JTV8 whole entry, looked up): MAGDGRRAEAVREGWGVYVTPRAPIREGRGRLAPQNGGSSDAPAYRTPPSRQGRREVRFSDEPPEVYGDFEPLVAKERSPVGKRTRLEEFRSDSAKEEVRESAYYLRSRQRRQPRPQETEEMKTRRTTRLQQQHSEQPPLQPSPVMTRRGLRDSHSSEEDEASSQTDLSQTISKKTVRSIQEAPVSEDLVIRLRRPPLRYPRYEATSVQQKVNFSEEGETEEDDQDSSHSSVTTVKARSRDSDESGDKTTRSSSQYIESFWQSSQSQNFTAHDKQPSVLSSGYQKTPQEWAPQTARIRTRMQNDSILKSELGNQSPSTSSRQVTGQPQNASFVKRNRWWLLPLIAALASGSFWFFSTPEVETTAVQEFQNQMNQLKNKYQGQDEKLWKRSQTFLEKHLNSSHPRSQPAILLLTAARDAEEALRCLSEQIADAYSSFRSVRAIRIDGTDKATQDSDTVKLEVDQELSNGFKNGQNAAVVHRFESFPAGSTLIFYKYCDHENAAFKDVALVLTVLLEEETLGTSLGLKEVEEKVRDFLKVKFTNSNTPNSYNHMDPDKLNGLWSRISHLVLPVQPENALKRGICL
Chain of Left-right determination factor 2 (Homo sapiens) (O00292 whole entry, looked up): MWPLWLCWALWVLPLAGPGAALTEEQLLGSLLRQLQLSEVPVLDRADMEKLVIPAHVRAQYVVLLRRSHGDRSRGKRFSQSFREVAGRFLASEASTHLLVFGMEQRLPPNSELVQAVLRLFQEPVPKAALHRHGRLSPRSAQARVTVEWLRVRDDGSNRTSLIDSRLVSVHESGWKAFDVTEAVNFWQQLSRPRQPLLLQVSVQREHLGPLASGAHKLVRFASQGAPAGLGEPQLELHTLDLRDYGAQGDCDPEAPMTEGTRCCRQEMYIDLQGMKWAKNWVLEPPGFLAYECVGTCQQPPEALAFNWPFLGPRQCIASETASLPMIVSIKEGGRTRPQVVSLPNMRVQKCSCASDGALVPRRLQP

Row | SMILES | composite z-score [1] | z-score [2] | composite z-score [3] | composite z-score [4] | composite z-score [5] | composite z-score [6] | composite z-score [7] | composite z-score [8] | composite z-score [9] | composite z-score [10]
1 | CCOC(=O)C1=CC[C@@H](c2ccccc2Cl)N(S(=O)(=O)c2ccc(C)cc2)[C@H]1c1cccc(OC)c1 | 0.414 | -0.587 | -0.0038 | 0.107 | 0.369 | 0.0382 | 0.123 | 0.216 | 0.111 | 0.253
2 | CC(C)C(=C=CC[C@@H](O)c1cccc(OCCO)c1)CCO | 0.217 | 0.13 | 0.0381 | -0.203 | -0.136 | -0.154 | -0.229 | -0.273 | 0.393 | -0.529
3 | O=C1C2C=CC(C(O)C(c3ccccc3)c3ccccc3)N(Nc3ccccc3)C2C(=O)N1c1ccccc1 (stereo not given) | 1.44 | -0.267 | 0.438 | 0.809 | 0.173 | -0.0051 | 0.0068 | 0.162 | 0.429 | 1.1
4 | C=CCC(OC(C)=O)[C@@H]1[C@@H](N(Cc2cccc3ccccc23)C(=O)c2ccc(-c3ccccc3)cc2)c2cc(OCCCO)ccc2N1C(=O)c1ccc2ccccc2n1 (stereo not given in full) | 0.237 | 0.15 | 0.258 | 0.249 | 0.979 | -0.0685 | 0.158 | -0.278 | 0.529 | -0.0098
5 | COCCOC(=O)N1C(=O)[C@@]2(c3cc(C#Cc4ccc(OC)cc4)ccc31)[C@H](C(=O)N1CCCCCCC1)[C@H]1C(=O)O[C@H](c3ccccc3)[C@H](c3ccccc3)N1[C@@H]2c1ccccc1OCCO | 1.35 | -0.0111 | 0.647 | 2.42 | 1.49 | 1.16 | 0.451 | 1.53 | 4.47 | 2.27
6 | CC(C)=CCN(C(=O)C#Cc1ccccc1)[C@H](CO)c1ccccc1 | 1.16 | -4.92 | 0.379 | -0.557 | -0.56 | -0.0346 | -0.16 | -0.302 | 0.58 | 0.14
7 | CCCCC(=C=CC[C@@H](O)c1cccc(OCCO)c1)C[C@@H](O)COCc1ccccc1 | -0.622 | -1.78 | -0.0756 | -0.613 | -0.285 | -0.096 | -0.0709 | -0.219 | 0.546 | 1.35
8 | CC(C)C(=C=CC[C@@H](O)c1ccc(OCCO)cc1)CCO | 0.0426 | -0.283 | -0.141 | 0.236 | -0.421 | -0.18 | -0.237 | -0.178 | -0.117 | 0.441
9 | [N-]=[N+]=NCc1ccccc1C[C@]1(C(=O)N2CCOCC2)N=C(c2ccc(OCCCO)cc2)O[C@H]1c1ccccc1CN=[N+]=[N-] | 0.344 | -2.48 | -0.0716 | 2.49 | 1.28 | 0.653 | 0.564 | 0.967 | 2.79 | 2.74
10 | CCOC(=O)C[C@H]1[C@H](OC(=O)c2ccc(C(=O)c3ccccc3)cc2)[C@@H](NC(=O)c2ccc3ccccc3c2)c2cc(OCCCO)ccc2N1C(=O)c1ccc2ccccc2n1 | 1.05 | -0.415 | 0.23 | 0.794 | -0.191 | -0.168 | -0.191 | -0.188 | 0.982 | 0.898
11 | CC(C)(C)OC(=O)CC[C@]1(C(=O)N2CCOCC2)N=C(c2ccc(OCCCO)cc2)O[C@H]1c1ccccc1CN=[N+]=[N-] | 1.36 | -0.229 | -0.457 | 1.27 | 0.15 | -0.0221 | -0.141 | 1.92 | 2.38 | 1.68
12 | CC(C)C[C@@H]1NC(=O)[C@@H]2C[C@H](C(=O)NCCCC[N+](C)(C)C)[C@H](c3ccc(O)cc3)N2C1=O | 0.39 | -0.996 | 1.05 | -0.928 | -0.768 | 0.0031 | 0.199 | 0.114 | 1.24 | 0.789
13 | C=CC[C@]1(C(=O)NCCCOC)N=C(c2ccc(OCCCO)cc2)O[C@H]1c1ccccc1 | 1.44 | -1.53 | -0.916 | 0.287 | -0.484 | 0.108 | -0.0626 | 0.328 | 1.03 | -0.0901
14 | CC(C)[Si](C#CCCCC#N)(O[C@H](c1ccccc1)c1cn([C@H](C)c2ccccc2)nn1)C(C)C | 1.21 | -1.91 | 0.392 | -0.0129 | -0.0984 | -0.0924 | 0.318 | -0.262 | 0.137 | 0.18
15 | CC=CC(O)C1C=CC2C(=O)N(C)C(=O)C2N1NC(=O)OC(C)(C)C (stereo not given) | -1.08 | 0.381 | 0.478 | 0.127 | -0.516 | -0.101 | -0.206 | -0.135 | 0.512 | 0.277
16 | CN(C)CCCCNC(=O)[C@H]1C[C@H]2C(=O)N[C@@H](Cc3ccccc3)C(=O)N2[C@H]1c1cccc(OCCO)c1 | -1.49 | -0.251 | 0.0071 | -0.545 | 0.0005 | -0.217 | 0.251 | -0.338 | 0.0886 | 0.336
17 | CCCCC(O)C1C=CC2C(=O)NC(=O)C2N1Nc1ccc(Cl)cc1Cl (stereo not given) | 0.694 | -1.12 | -1.11 | 0.436 | 0.476 | 0.0915 | 0.0483 | 1.31 | -0.0411 | 1.1
18 | COCCOC(=O)N1C(=O)[C@@]2(c3cc(C#CCCO)ccc31)[C@H](C(=O)N1CCN(c3ncccn3)CC1)[C@H]1C(=O)O[C@H](c3ccccc3)[C@H](c3ccccc3)N1[C@@H]2c1ccc(O)cc1 | 0.228 | -1.65 | 0.0272 | -0.444 | -0.559 | -0.0179 | 0.0074 | 1.01 | 0.894 | 1.85
19 | COc1ccc([Si](C)(C)[C@H]2[C@H](CCO)O[C@@]3(C(=O)N(Cc4ccccc4)c4ccc(N(C=O)c5ccccc5)cc43)[C@@H]2C)cc1 | 1.21 | -4.6 | 0.274 | 1.1 | 0.444 | -0.0512 | -0.0769 | -0.352 | 0.431 | 0.0701
20 | Cc1c(NC(=O)/C(C#N)=C/c2ccc(Cl)cc2)c(=O)n(-c2ccccc2)n1C | -0.648 | -0.871 | 0.119 | 1.14 | 0.629 | -0.0869 | -0.0503 | 0.486 | 1.58 | 0.766
21 | COCCOC(=O)N1C(=O)[C@@]2(c3cc(C#CC4(O)CCCCCC4)ccc31)[C@H](c1ccc(OCCO)cc1)N1[C@H](c3ccccc3)[C@H](c3ccccc3)OC(=O)[C@H]1[C@@H]2C(=O)N1CCCCCCC1 | 1.41 | -1.94 | 0.725 | 2.18 | 1.45 | 0.716 | 1.01 | 2.62 | 2.51 | 1.89
22 | C=C(CC1([C@@H](NP(=O)(c2ccccc2)c2ccccc2)[C@H]2C[C@@H]2CCN(C(=O)OCC)S(=O)(=O)c2ccc(C)cc2)CC1)c1ccccc1 | 1.39 | -2.09 | -0.763 | 1.88 | 1.07 | 0.0267 | 0.935 | 1.06 | 0.379 | 0.749
23 | C=C(COC)/C(=C/C[C@@H](OC(C)=O)c1ccccc1OCCO)c1cc(C(=O)OC)ccc1OC | 1.3 | -2.3 | -0.145 | -0.249 | -0.808 | -0.1 | 0.0469 | 0.0502 | 1.46 | 0.324
